Screening data (PubChem BioAssay)
BoNT A protease = BoNT/A light chain protease inhibitors, primary screen, biochemical, flow cytometry, MLPCN library; Botulinum neurotoxin type A light chain protease (Clostridium botulinum A str. ATCC 3502); multiplex microsphere protease substrate cleavage; inhibition, % at 10 µM; 360,000 compounds, 0.17% hits; further: plate controls were buffer without enzyme for full effect and enzyme alone for no effect
BoNT F protease = BoNT/F light chain protease inhibitors, primary screen, biochemical, flow cytometry, MLPCN library; Botulinum neurotoxin type F light chain protease (Clostridium botulinum); Multiplex microsphere protease cleavage assay; inhibition, % at 10 µM; 360,000 compounds, 0.22% hits; AID 588497, 2011; in the data active means inhibition above about 35%, passing the limit was not always enough; inconclusive means no clear call, values can overlap the other calls; further: plate controls were buffer without enzyme for full effect and enzyme alone for no effect
Anthrax LF inh2 = Bacillus anthracis LF protease inhibitors, primary screen, biochemical, multiplex microsphere, MLPCN library; Lethal factor (Bacillus anthracis), P15917; multiplex microsphere protease cleavage assay; inhibition, % at 10 µM; 360,000 compounds, 0.12% hits; AID 588501, 2011; further: plate controls were buffer without enzyme for full effect and enzyme alone for no effect
MazEF act = activators of E. coli MazEF toxin-antitoxin RNase, primary screen, biochemical, fluorescence, uHTS. AID 504720, 2011. FAM/BHQ RNA-DNA oligo cleavage fluorescence, 5 h. 350,000 compounds, 0.32% hits. activation, % at 20 µM; in the data active means activation above about 50%
Bead autofluor = compound fluorescence in toxin protease inhibitor counterscreen. fluorescence intensity (test concentration not listed). 360,000 compounds, 3.1% hits. compound autofluorescence counterscreen, microsphere flow cytometry; hits give high values. AID 624483; in the data active means fluorescence intensity above about 16000; inconclusive means no clear call, values can overlap the other calls
* = called active by the depositor; ? = inconclusive; . = no result given; + = active, no number; ! = not active in a repeat. An excerpt weighted towards active compounds, which were near 3.7% of everything screened. Unless noted, no stated cut-off is given here; in the data, active means inhibition above about 30%; inconclusive means no clear call, values can overlap the other calls; inactive means below that.

SMILES	BoNT A protease	BoNT F protease	Anthrax LF inh2	MazEF act	Bead autofluor
CSc1nc(N)nc(SCC(=O)CC(=O)OC(C)C)c1C#N	?	-3	0	6	20850*
COc1ccc(S(=O)(=O)NCC2CCCN(Cc3ccc(O)cc3)C2)cc1 (centres undefined)	0	-4	0	10	5529
COC(=O)c1ccc(COc2ccc(/C=N/NC(N)=S)cc2)o1	-1	5	-12	0	5584
Cc1ccc(C)c(CSc2nnc(CCN)o2)c1	0	6	2	7	9821
Cc1ccc(C(=O)C[n+]2cc(-c3ccc(C)cc3)n3c2CCCCC3)cc1	-7	-7	-2	24	22561*
CCn1c(NC(=O)c2ccco2)c(-c2ccccc2Cl)c(=O)c2ccccc21	1	5	3	7	23199*
CCCCCNC(=O)c1cc(S(=O)(=O)N2CCCCC2)ccc1F	?	5	-3	1	23121*
Cc1cc(NC(=O)COC(=O)c2ccc(C)c(C)c2)no1	0	-5	-10	5	4081
O=S(=O)(Nc1ccc(S(=O)(=O)Nc2nccs2)cc1)c1ccc2c(c1)OCCO2	-1	-5	-2	11	16416*
O=c1[nH]c2cc3c(cc2cc1C(c1nnnn1C1CCCCC1)N1CCSCC1)OCCO3 (centres undefined)	3	0	6	-22	22680*
Cc1ccc(CNc2oc(COc3ccccc3Cl)nc2C#N)cc1	-1	-12	-4	-19	2314
N#C/C(=C\c1ccc(N2CCOCC2)o1)c1ccccc1	0	-1	-2	9	8833
Cc1[nH]c2ccccc2c1/C=C(\C#N)C(=O)NCc1ccccc1	53*	-25	7	106*	11132
O=C(O)COCc1nc2ccccc2[nH]1	-3	-1	2	0	25242*
CC(=O)Nc1ccc(C(=O)NNC(=O)CCc2ccccc2)cc1	-2	-3	-2	-3	23567*
CC(C)=CCC[C@H](C)CC1Cc2[nH]c(=S)[nH]c(=O)c2C(c2ccc(Cl)cc2)O1 (some centres undefined)	0	1	-3	.	4444
Cc1cc(NC(=O)CSc2nnc(-c3ccncc3)n2Cc2ccccc2)n(-c2ccccc2)n1	?	?	-5	3	3521
Brc1ccsc1/C=N/Nc1ccccc1	0	2	-5	5	5569
CN1CC[C@]2(CCN3CCc4c(oc5ccccc45)[C@@H]3C2)N(C)C1=O	0	-8	-6	6	5219
Cc1ccc(S(=O)(=O)NC2CC2)cc1	1	-2	5	8	3237
Nc1cc2c(cc1C(=O)c1ccc(Cl)cc1)OCCO2	?	-1	-3	6	22401*
CC(CC(=O)NCc1ccccc1)C1CCCO1 (centres undefined)	8	9	-17	5	19114*
CCOc1ccc(NC(=O)c2cccc(-n3cnnn3)c2)cc1	?	-4	-2	-2	23535*
Cc1ccc2nc3sc(C(=O)Nc4c(C)[nH]c(=O)[nH]c4=O)c(N)c3cc2c1	10	7	3	12	8886
CC(C)Cn1cc(C(=O)N2CCC3(CC2)OCCO3)c2c3ccccc3n(C)c2c1=O	1	1	-4	5	11023
SMILES	BoNT A protease	BoNT F protease	Anthrax LF inh2	MazEF act	Bead autofluor
COCCCn1c(SCc2ccc(OC)cc2)nc2cc(OC)c(OC)cc2c1=N	-1	-3	-2	3	23040*
COc1ccc(-n2c(-c3ccco3)n[nH]c2=S)cc1	3	4	-3	5	22219*
O=C(c1cc(-c2ccncc2)nc2ccccc12)N1CCN(c2ccccn2)CC1	-6	-8	-2	-17	17502*
COc1cc(C2N3CC4(C)CN2CC(C)(C3)C4)ccc1O (centres undefined)	1	-1	1	-2	3867
COc1cc(NC(=O)CNC(=O)Cn2cnc3sc(C)c(C)c3c2=O)cc(OC)c1OC	0	-13	-7	6	2930
NC(=O)CSc1nnc(Cn2c(=O)sc3ccccc32)n1-c1cccc(Cl)c1	0	1	-2	4	16396*
NC(=O)c1ccc(-n2nnnc2SCC(=O)Nc2ccccc2F)cc1	-1	-34	-16	98*	3112
CCCn1c(=O)c2ccccc2n2c(SCc3c(C(=O)OCC)oc4ccccc34)nnc12	1	-1	0	13	10290
CC(=O)c1ccc(OC(=O)COc2ccccc2Cl)cc1	-126	?	-115	4	32253*
CC1Oc2ccccc2N(CC(=O)NCCc2ccccc2)C1=O (centres undefined)	-11	-11	1	5	26874*
Cc1csc(NC(=O)CSc2nnc(CCNC(=O)c3ccc(Cl)c(Cl)c3)n2C)n1	0	0	3	24	9778
CC1CN(Cc2ccccc2)c2nc3c(c(=O)n(C)c(=O)n3C)n2C1 (centres undefined)	?	-1	0	6	20687*
Cc1ccc(NC(=O)CCCn2c(=S)[nH]c3ccsc3c2=O)cc1C	-1	-2	-2	-8	5193
CCCCCc1c(O)nc(SCCN(CC)CC)[nH]c1=O	-1	-6	-4	9	3495
Cc1ccc(-n2ncc3c(N4CCC(C(N)=O)CC4)ncnc32)c(C)c1	0	0	2	-8	23419*
COc1ccc(COc2ccsc2C(=O)Nc2ccc(Cl)cc2)cc1	1	2	1	25	19044*
Cc1cc2c(c(=O)n1CCc1ccccc1)C(c1ccco1)C(C#N)=C(N)O2 (centres undefined)	-1	-2	-1	-15	23680*
O=C(CCCCCN1C(=O)c2ccccc2C1=O)Nc1ccc(S(=O)(=O)N2CCCCC2)cc1	?	2	-1	-10	21502*
CN(CCO)C(=O)CCC(=O)Nc1ccc(S(N)(=O)=O)cc1	-3	-5	-6	6	17212*
Cc1cnc(C=O)c2cccc([N+](=O)[O-])c12	0	-3	-3	2	4008
CC(C)N(Cc1nccn1C)C(=O)C1CCC(=O)N(CCc2ccccc2)C1 (centres undefined)	0	-3	-5	4	3968
Cc1ccccc1OCC(=O)N(Cc1ccc(N(C)C)cc1)C1CCS(=O)(=O)C1 (centres undefined)	-1	-4	2	4	23914*
O=C(/C=C/c1cccc([N+](=O)[O-])c1)OCC(=O)N1CCCCC1	0	4	2	7	4037
COc1ccc(NC(=O)c2cc(C3CCCCN3S(C)(=O)=O)on2)c(C)c1 (centres undefined)	0	-2	1	.	2910
Cc1cccn2c(=O)nc(SCC(=O)c3ccccc3)nc12	.	.	.	-2	.
COc1cc(S(=O)(=O)n2cnc3ccccc32)ccc1Br	0	-12	-6	15	4357
Cn1c(SCC(=O)N/N=C/C=C\c2ccco2)nc2ccccc21	1	2	0	-12	22987*
